This is an account of results in PubChem BioAssay (NCATS).

Records with an inconclusive call do not appear. Unmarked numbers belong to inactive results. Activity calls are given as the source filed them. Calls come from the whole dose curve; as a rule, active = well fitted inhibition curve with a large enough effect; inconclusive = small, poorly fitted or top-dose-only effect; inactive = no such curve, though single readings can be large or run the other way.
% is set by controls: 0 for no effect and ±100 for the full control effect; potency is the fitted concentration of half-maximal effect.

The first assay can be described thus: qHTS assay to identify inhibitors of the type 1 interferon - major histocompatibility complex class I in skeletal muscle: Counter screen cell viability and HiBit confirmation (AID 1347412). Note: nearly all actives have a fitted effect of over 60% in size. The settings on record: iHSKM muscle cells + IFN-b, HiBiT or CellTiter-Glo, 24 h; HiBiT. The source says:
Assay Submitter (PI): Travis B. Kinder Ph.D. & James Inglese Ph.D. Assay Development and Screening Technology Laboratory (ADST) National Center for Advancing Translational Sciences (NCATS), Rockville, MD National Institute of Health (NIH), Bethesda, Maryland Idiopathic inflammatory myopathies, collectively referred to as myositis, are a group of rare autoimmune diseases characterized by skeletal muscle inflammation, weakness, and usually accompanied by systemic pathologies of the skin, lungs, or vasculature. Current immunosuppressive therapies and glucocorticoids are often not curative and are accompanied by harsh side effects, especially in children with juvenile myositis. We initiated a drug repurposing and development program to identify more targeted, less toxic therapeutics to treat myositis. Although its cause is not known, muscle from a subset of patients have an abundance of the inflammatory type 1 interferon (IFN) and a down-stream product major histocompatibility complex class I (MHC class I), which are both thought to contribute to damage and weakness. We conducted quantitative high throughput screening on 6,576 compounds (4,679 unique) through a series of cell-based assays to identify those that inhibit the IFN-stimulated expression of MHC class I in muscle precursor cells (myoblasts). The compound identification and evaluation strategy utilized a primary screen with reporter-tagged MHC class I in genome-engineered myoblasts, ATP content counter screen for viability, HLA-ABC immunofluorescence secondary screen, and HLA-B RT-qPCR tertiary screen. The primary screen utilized CRISPR/Cas9 genome-engineering of immortalized human myoblasts, C25cl48, where a pro-luminescent reporter HiBit was fused to the C-terminus of endogenous MHC class I allele HLA-B*08:01 (HLA-B HiBit myoblasts). HiBit is an 11 amino acid fragment of NanoLuc luminescent reporter (Promega Corporation), and when complexed to the larger LgBit fragment, the reconstituted enzyme produces light in the presence of furimazine substrate (Schwinn et al., 2018). Briefly, HLA-B HiBit myoblasts were plated into 1536-well plates, treated with 4.0 ng/ml human IFN-beta and 650 inhibitory compounds identified from primary screening in a 12-point, 1:3 titration with a high final concentration of 46 uM. Compounds were pinned into duplicate plates, with one for HiBit confirmation and one for ATP content viability assay. After 24 hrs of treatment, cells were assayed by either Nano-Glo HiBiT Lytic Detection System (Promega) or CellTiter Glo (Promega), and luminescence measured by a ViewLux 1430 Ultra HTS (Perkin Elmer). References: Schwinn MK, Machleidt T, Zimmerman K, Eggers CT, Dixon AS, Hurst R, Hall MP, Encell LP, Binkowski BF, Wood K V. 2018. CRISPR-Mediated Tagging of Endogenous Proteins with a Luminescent Peptide. ACS Chem Biol 13:467-474. doi:10.1021/acschembio.7b00549
PROTOCOL TABLE (as described by Inglese et al., 2007) SEQUENCE No. (e.g., 1, 2, 3, etc.); […] (e.g., Cells, Incubation, Reagent, etc.); VALUE; DESCRIPTION 1a; Cells; 5 uL; Use a Multidrop Combi (Thermo Scientific) to seed 300 cells/well into 16 Greiner 1536 well white/solid bottom, high base, TC plates in 5 ul/well of iHSKM growth medium (GM) without dexamethasone into columns 1+2. Add metal lids with gas-exchange holes 1b; Cells; 5 uL; Use a Multidrop Combi (Thermo Scientific) to seed 300 cells/well into 16 Greiner 1536 well white/solid bottom, high base, TC plates in 5 ul/well of iHSKM GM without dexamethasone + 4 ng/ml IFN-b into columns 3 - 48. Add metal lids with gas-exchange holes 2; Incubate; 1 hr; Incubate at 37 C, 5% CO2, 95% RH 3; Compounds; 23 nl; Use Pin Tool (Wako) to transfer DMSO control, 92 uM final digitonin cytotoxic control, ruxolitinib IFN-b inhibitor control [High Concentration = 80 uM final, 16-pt, 1:2 in duplicate], and library compounds in DMSO. […]
For the compound `CS[C@H]1SC[C@@H]2C(=O)N(C)[C@H](C(C)C)C(=O)OC[C@H](NC(=O)c3cnc4ccccc4n3)C(=O)N[C@H](C)C(=O)N(C)[C@H]1C(=O)N(C)[C@H](C(C)C)C(=O)OC[C@H](NC(=O)c1cnc3ccccc3n1)C(=O)N[C@H](C)C(=O)N2C`, the Potency was 0.0125 µM (active).
Same read-out and setting: the value for `OC1CCC(Oc2cccc3cnc(Nc4ccc5nc[nH]c5c4)nc23)CC1` (stereo not given) was 0.557 µM (active); that for `Cc1cc2cc(Oc3ccnc(Nc4cccc(CS(=O)(=O)NCCN(C)C)c4)n3)ccc2[nH]1` was 22.2 µM (active); that for `CN1CCN(c2ccc(Nc3ncc4cc(C#N)c(=O)n(C5CCCC5)c4n3)cc2)CC1` was 9.91 µM (active).
`CC1(C)OC2=C(C(=O)c3ccccc3C2=O)[C@H](NCc2ccccc2)[C@@H]1O`: the Potency is 9.91 µM (active).
The same measure, in the same setting: the value for `C=C1C(=O)O[C@H]2C[C@H](C)C(/C=C/C(C)=O)=CC[C@H]12` was 3.13 µM (active); that for `O=C(/C=C\n1cnc(-c2cc(C(F)(F)F)cc(C(F)(F)F)c2)n1)NNc1cnccn1` was 0.625 µM (active); that for `C=CCNc1c(O)cc2c(O)c1C[C@@H](C)C[C@H](OC)[C@H](O)[C@@H](C)/C=C(/C)[C@H](OC(N)=O)[C@@H](OC)/C=C\C=C(\C)C(=O)N2` was 0.0443 µM (active).
As to `CNc1nc(-c2ccc3c(N)n[nH]c3c2)cc(N2C[C@@H](C(=O)NC3CCCCC3)CC[C@H]2C)n1`, the Potency is 31.3 µM (active).
The same measure, in the same setting: the value for `CC(=O)/C=C1/C(=O)N(C)c2ccccc21` was 19.8 µM (active); that for `Cc1cc(O)c(-c2ccc([C@@H](C)CN)cc2)c2c1[nH]c(=O)c1sccc12` was 0.0394 µM (active); that for `C=CCNC1=C2CC(C)CC(OC)C(O)C(C)/C=C(\C)C(OC(N)=O)C(OC)/C=C/C=C(\C)C(=O)NC(=CC1=O)C2=O` (stereo not given) was 0.0497 µM (active).
The same measure, in the same setting: with `COC1CCC(N2C(=O)CNc3ncc(-c4ccc(C(C)(C)O)nc4)nc32)CC1` (stereo not given) the figure was 11.1 µM (active); with `Cc1ncsc1-c1ccc([C@H](C)NC(=O)[C@@H]2C[C@@H](O)CN2C(=O)[C@@H](NC(=O)COCCCOCCNC(=O)C[C@@H]2N=C(c3ccc(Cl)cc3)c3c(sc(C)c3C)-n3c(C)nnc32)C(C)(C)C)cc1`, 0.394 µM (active).

The same assay, now with this note: iHSKM muscle cells + IFN-b, HiBiT or CellTiter-Glo, 24 h; HiBiT; at 45.9 µM (top of the series).
`C=CCN(/C=C1\C(=O)O[C@@H](COC)[C@]2(C)C1=C(O)C(=O)C1=C2[C@@H](OC(C)=O)C[C@]2(C)C(=O)CC[C@H]12)CC=C`: the activity change, negative = inhibition is -5.45%.
Consider `Cc1cc(C)c(CNC(=O)c2cc(-c3ccc(N4CCN(C)CC4)nc3)cc3c2c(C)cn3C(C)C)c(=O)[nH]1`, for which the activity change, negative = inhibition was 0.953%.
Take `CN(C)CCOc1ccc(-c2nc(-c3ccc4c(c3)CC/C4=N\O)c(-c3ccncc3)[nH]2)cc1`: the activity change, negative = inhibition was 24.4%.
With `COc1cc(=C2C=c3ccccc3=N2)[nH]/c1=C/c1[nH]c(C)cc1C`, the activity change, negative = inhibition is -23.6%.
Turning to `COc1cc(C(=O)O)ccc1NC(=O)[C@@H]1N[C@@H](CC(C)(C)C)[C@](C#N)(c2ccc(Cl)cc2F)[C@H]1c1cccc(Cl)c1F`, the activity change, negative = inhibition was -14.1%.
For `O=C(CCc1ccc(O)cc1)c1c(O)cc(O)cc1O[C@@H]1O[C@H](CO)[C@@H](O)[C@H](O)[C@H]1O`, the activity change, negative = inhibition was 6.74%.
Turning to `C=C1/C(=C\C=C2/CCC[C@]3(C)[C@@H]([C@H](C)CCCC(C)(C)O)CC[C@@H]23)C[C@@H](O)C[C@@H]1O`, the activity change, negative = inhibition was -12.1%.

Staying with this assay, now noted: iHSKM muscle cells + IFN-b, HiBiT or CellTiter-Glo, 24 h; Viability.
For `COc1cc(=C2C=c3ccccc3=N2)[nH]/c1=C/c1[nH]c(C)cc1C`, the Potency is 1.25 µM (active).
On the same count and under the same terms, with `CC1(C)OC2=C(C(=O)c3ccccc3C2=O)[C@H](NCc2ccccc2)[C@@H]1O` the figure was 14 µM (active); with `CCCc1cc(C(=O)N[C@H](Cc2ccc(-c3cccc(OC(F)(F)F)c3)nc2)C(=O)N[C@@H]2CCNC2)sc1C`, 35.2 µM (active).

The assay is the same for the next values; noted with them: iHSKM muscle cells + IFN-b, HiBiT or CellTiter-Glo, 24 h; Viability; at 45.9 µM (top of the series).
With `Cc1cc(C)c(CNC(=O)c2cc(-c3ccc(N4CCN(C)CC4)nc3)cc3c2c(C)cn3C(C)C)c(=O)[nH]1`, the activity change, negative = inhibition is -10.1%.
Same read-out and setting: with `CS[C@H]1SC[C@@H]2C(=O)N(C)[C@H](C(C)C)C(=O)OC[C@H](NC(=O)c3cnc4ccccc4n3)C(=O)N[C@H](C)C(=O)N(C)[C@H]1C(=O)N(C)[C@H](C(C)C)C(=O)OC[C@H](NC(=O)c1cnc3ccccc3n1)C(=O)N[C@H](C)C(=O)N2C` the figure was 4.37%.
`CN(C)CCOc1ccc(-c2nc(-c3ccc4c(c3)CC/C4=N\O)c(-c3ccncc3)[nH]2)cc1`: the activity change, negative = inhibition was -15.1%.
On to `OC1CCC(Oc2cccc3cnc(Nc4ccc5nc[nH]c5c4)nc23)CC1` (stereo not given), for which the activity change, negative = inhibition is 9.5%.
For `Cn1cc(-c2ccc(-c3cncc(Cl)c3N3CCC4(CCNC4=O)CC3)cc2)cn1`, the activity change, negative = inhibition is -3.23%.
With `COc1cc(C(=O)O)ccc1NC(=O)[C@@H]1N[C@@H](CC(C)(C)C)[C@](C#N)(c2ccc(Cl)cc2F)[C@H]1c1cccc(Cl)c1F`, the activity change, negative = inhibition was -6.71%.
Same read-out and setting: the value for `O=C(CCc1ccc(O)cc1)c1c(O)cc(O)cc1O[C@@H]1O[C@H](CO)[C@@H](O)[C@H](O)[C@H]1O` was 1.25%.
As for `Cc1cc2cc(Oc3ccnc(Nc4cccc(CS(=O)(=O)NCCN(C)C)c4)n3)ccc2[nH]1`, the activity change, negative = inhibition was -27.6%.
The same measure, in the same setting: the value for `CN1CCN(c2ccc(Nc3ncc4cc(C#N)c(=O)n(C5CCCC5)c4n3)cc2)CC1` was -23.1%.
On the same count and under the same terms, with `C=C1C(=O)O[C@H]2C[C@H](C)C(/C=C/C(C)=O)=CC[C@H]12` the figure was 64.7%; with `O=C(/C=C\n1cnc(-c2cc(C(F)(F)F)cc(C(F)(F)F)c2)n1)NNc1cnccn1`, -1.81%.
On the same count and under the same terms, the value for `CC(=O)/C=C1/C(=O)N(C)c2ccccc21` was -2.06%; that for `Cc1cc(O)c(-c2ccc([C@@H](C)CN)cc2)c2c1[nH]c(=O)c1sccc12` was -14.1%.
Take `COC1CCC(N2C(=O)CNc3ncc(-c4ccc(C(C)(C)O)nc4)nc32)CC1` (stereo not given): the activity change, negative = inhibition was -5.62%.
On the same count and under the same terms, the value for `Cc1ncsc1-c1ccc([C@H](C)NC(=O)[C@@H]2C[C@@H](O)CN2C(=O)[C@@H](NC(=O)COCCCOCCNC(=O)C[C@@H]2N=C(c3ccc(Cl)cc3)c3c(sc(C)c3C)-n3c(C)nnc32)C(C)(C)C)cc1` was -12.4%.
Same read-out and setting: the value for `C=C1/C(=C\C=C2/CCC[C@]3(C)[C@@H]([C@H](C)CCCC(C)(C)O)CC[C@@H]23)C[C@@H](O)C[C@@H]1O` was -5.56%.
